Reference: PubChem BioAssay (Tox21)
Results filed as inconclusive are left out. Activity calls are given as the source filed them. Unless noted, calls come from the whole dose curve; as a rule, active = well fitted curve in the direction sought with a large enough effect in the repeat runs; inconclusive = weak or mixed curves; inactive = no such curve, though single readings can be large; an effect the other way counts as inactive or inconclusive.

Experiments:
[1] = qHTS assay to identify small molecule agonists of H2AX (AID 1224845; active = well fitted activation curve with a large enough effect in the signal ratio in the repeat runs, not every such curve was filed as active; the % refers to the signal ratio)
Outline: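 Phospho-H2AX Ser139 measured by HTRF (ex 320 nm; em 665 and 620 nm) after 24 hr antibody incubation. Compounds, 15 concentrations, 0.76% DMSO, were applied to CHO-K1 cells for 3hr at 37C before lysis.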

[2] = qHTS assay to identify small molecule agonists of the hypoxia (HIF-1) signaling pathway (AID 1224846; active = well fitted activation curve with a large enough effect in the signal ratio in the repeat runs, not every such curve was filed as active; the % refers to the signal ratio)
Outline: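 HRE-bla ME-180 beta-lactamase reporter cells in medium with 0.5% dialyzed FBS, pre-incubated 5 h then exposed to compounds 17 h at 37C, 5% CO2; reporter induction read with CCF4-AM FRET substrate.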

[3] = qHTS assay to identify small molecule agonists of H2AX - cell viability counter screen (AID 1224847; calls by dose curve; note: top concentration of the series differs between compounds; nearly all actives have a fitted effect of over 30% in size)
Outline: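 Read-out: CellTiter-Glo luminescence, 30 min RT. Cells: wild-type CHO-K1, 1000/well, 10% FBS, plated overnight at 37C. Treatment: 15 concentrations, 3 hr, 37C, 0.76% DMSO.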

[4] = qHTS assay to identify small molecule antagonists of the estrogen related receptor (ERR) signaling pathway from Tox21 library (AID 1224848); note: nearly all actives have a fitted effect of over 50% in size
Outline: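 Reading was by luminescence 30 min after ONE-Glo addition. Before that, ERR cells at 2,000 per well had rested 6 h at 37 C/5% CO2 and then received pin-tooled compounds in DMSO for 18 h at 37 C.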

[5] = qHTS assay to identify small molecule agonists of the estrogen related receptor (ERR) signaling pathway from Tox21 library (AID 1224849; calls by dose curve; note: nearly all actives have a fitted effect of over 15% in size); details: ERR reporter cell line, ONE-Glo luciferase, 18 h; at 92.4 µM (top of the series) unless noted
Outline: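 ERR reporter cells (NTP line) pre-incubated 6 hours at 37 C, then exposed to compounds for 18 hours at 37 C. ONE-Glo luciferase luminescence was read after 30 minutes at room temperature.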

[6] = qHTS RealTime-Glo MT Cell Viability Assay in HepG2 cells - 24 hour (AID 1224867); note: nearly all actives have a fitted effect of over 50% in size
Outline: (§1)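 Tox21 10K library screened in qHTS format on HepG2 cells carrying RealTime-Glo reagents. Compounds were added after a 5 h preincubation, and the luminescent signal from continuous culture was measured repeatedly during 40 h treatment.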

[7] = qHTS RealTime-Glo MT Cell Viability Assay in HEK293 cells - 32 hour (AID 1224868); note: top concentration of the series differs between compounds; nearly all actives have a fitted effect of over 50% in size
Outline: (§2)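 Luminescence generated by NanoLuc from substrate produced by living HEK293 cells served as the viability signal. Each value reflects the reading at its stated time point during continuous 40 h compound exposure at 37 C.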

[8] = A CellTox Green Cytotoxicity Assay to monitor cytotoxicity in HEK293 cells - 0 hour (AID 1224869); note: nearly all actives have a fitted effect of over 50% in size
Outline: (§3)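 HEK293 cells, 600/well, were preincubated 5 hours and then exposed to compounds at 37 C for up to 40 hours. A cell-impermeant cyanine dye staining dead-cell DNA was read by fluorescence at 0, 8, 16, 24, 32 and 40 h time points.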

[9] = qHTS RealTime-Glo MT Cell Viability Assay in HepG2 cells - 40 hour (AID 1224870); note: nearly all actives have a fitted effect of over 50% in size
Outline: (§4)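 Real-time viability: cells seeded at 600 per well together with NanoLuc and cell-permeant prosubstrate, compounds added after 5 h incubation. Luminescence tracked at 0, 8, 16, 24, 32 and 40 h of exposure.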

[10] = A CellTox Green Cytotoxicity Assay to monitor cytotoxicity in HEK293 cells - 40 hour (AID 1224871); note: nearly all actives have a fitted effect of over 45% in size
Outline: as §3

[11] = qHTS RealTime-Glo MT Cell Viability Assay in HEK293 cells - 16 hour (AID 1224872)
Outline: as §2

[12] = qHTS RealTime-Glo MT Cell Viability Assay in HepG2 cells - 8 hour (AID 1224873); note: nearly all actives have a fitted effect of over 55% in size
Outline: as §4

[13] = A CellTox Green Cytotoxicity Assay to monitor cytotoxicity in HEK293 cells - 24 hour (AID 1224875); note: nearly all actives have a fitted effect of over 45% in size
Outline: as §3

[14] = A CellTox Green Cytotoxicity Assay to monitor cytotoxicity in HepG2 cells - 16 hour (AID 1224876); note: nearly all actives have a fitted effect of over 45% in size
Outline: (§5)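 HepG2 cells, 600/well, preincubated 5 h with CellTox Green dye, then exposed to Tox21 compounds in DMSO at 37 C for up to 40 h. Dead-cell DNA fluorescence read at the indicated time point.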

[15] = qHTS RealTime-Glo MT Cell Viability Assay in HepG2 cells - 32 hour (AID 1224877); note: nearly all actives have a fitted effect of over 55% in size
Outline: as §1

[16] = A CellTox Green Cytotoxicity Assay to monitor cytotoxicity in HepG2 cells - 24 hour (AID 1224878); note: nearly all actives have a fitted effect of over 45% in size
Outline: as §5

[17] = A CellTox Green Cytotoxicity Assay to monitor cytotoxicity in HepG2 cells - 40 hour (AID 1224879); note: nearly all actives have a fitted effect of over 40% in size
Outline: as §5

[18] = qHTS RealTime-Glo MT Cell Viability Assay in HEK293 cells - 0 hour (AID 1224880)
Outline: (§6)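 600 cells/well were plated with the nonlytic NanoLuc/prosubstrate reagent, pre-incubated 5 h, then given 23 nL of compound in DMSO. Incubation at 37 C for 40 h, with luminescence from viable-cell-reduced substrate read repeatedly from 0 h.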

[19] = A CellTox Green Cytotoxicity Assay to monitor cytotoxicity in HEK293 cells - 32 hour (AID 1224881); note: nearly all actives have a fitted effect of over 40% in size
Outline: as §3

[20] = qHTS RealTime-Glo MT Cell Viability Assay in HEK293 cells - 40 hour (AID 1224874); details: RealTime-Glo luminescence; max response: active compounds read low; note: nearly all actives have a fitted effect of over 50% in size
Outline: as §6
% is set by controls: 0 for no effect and ±100 for the full control effect.

CO[C@@H]1[C@H](OC(=O)NC(=O)CCl)CC[C@]2(CO2)[C@H]1[C@@]1(C)O[C@@H]1CC=C(C)C
inactive: activation (H2AX phosphorylation) [1] 1.5% [at 31.6 µM] | activation [2] -0.119% [at 15.8 µM] | activity change, negative = cytotoxicity [3] 2.72% [at 31.6 µM] | activity, negative = inhibition [4] -8.28% [at 19 µM] | activity change, positive = activation [5] -4.67% [at 19 µM] | activity change, negative = cytotoxicity [6] 0.578% [at 15.8 µM] | activity change, negative = cytotoxic [7] 8.14% [at 15.8 µM] | cytotoxicity [8] -3.97% [at 15.8 µM] | activity change, negative = cytotoxic [9] 0.252% [at 15.8 µM] | cytotoxicity increase [10] -0.615% [at 15.8 µM] | activity change, negative = cytotoxicity [11] 13.2% [at 15.8 µM] | viability change, negative = cytotoxic [12] -0.3% [at 15.8 µM] | activity change [13] -10.2% [at 15.8 µM, active compounds read high] | cytotoxicity increase [14] -3.75% [at 15.8 µM] | activity change, negative = cytotoxic [15] 1.26% [at 15.8 µM] | cytotoxicity [16] -1.01% [at 15.8 µM] | cytotoxicity increase [17] -2% [at 15.8 µM] | activity change, negative = cytotoxicity [18] 1.11% [at 15.8 µM] | cytotoxicity increase [19] -3.65% [at 15.8 µM]

CC/C(=N\OC/C=C/Cl)C1=C(O)CC(C2CCOCC2)CC1=O (stereo not drawn)
inactive: Potency [1] | outcome [2] | Potency [3] | Potency [4] | activity change, positive = activation [5] 0.742% | Potency [6] | Potency [7] | Potency [8] | Potency [9] | Potency [10] | Potency [11] | Potency [12] | max response [20] 0.456% | Potency [13] | Potency [14] | Potency [15] | Potency [16] | Potency [17] | Potency [19]

O=C(O)CC(Cl)C(=O)O (stereo not drawn)
inactive: Potency [1] | outcome [2] | Potency [3] | Potency [4] | activity change, positive = activation [5] 7% | Potency [6] | Potency [7] | Potency [8] | Potency [9] | Potency [10] | Potency [11] | Potency [12] | max response [20] 0.924% | Potency [13] | Potency [15] | Potency [18] | Potency [19]

O=Cc1ccc(Cl)cc1Cl
inactive: Potency [1] | outcome [2] | Potency [3] | Potency [4] | activity change, positive = activation [5] -10.7% | Potency [6] | Potency [7] | Potency [8] | Potency [9] | Potency [10] | Potency [11] | Potency [12] | Potency [13] | Potency [14] | Potency [15] | Potency [16] | Potency [17] | Potency [19]

O=C(NC(=O)c1c(F)cccc1F)Nc1ccc(OC(F)(F)C(F)OC(F)(F)F)c(Cl)c1 (stereo not drawn)
inactive: Potency [1] | outcome [2] | Potency [3] | Potency [4] | activity change, positive = activation [5] -11.9% [at 42.5 µM] | Potency [6] | Potency [7] | Potency [8] | Potency [9] | Potency [10] | Potency [11] | Potency [12] | max response [20] -1.18% | Potency [13] | Potency [14] | Potency [15] | Potency [16] | Potency [17] | Potency [18] | Potency [19]

COc1cc(CC(C)N)cc2c1OCO2 (stereo not drawn)
inactive: Potency [1] | outcome [2] | Potency [3] | Potency [4] | activity change, positive = activation [5] -3.18% | Potency [6] | Potency [7] | Potency [8] | Potency [9] | Potency [10] | Potency [11] | Potency [12] | max response [20] -17.7% | Potency [13] | Potency [14] | Potency [15] | Potency [16] | Potency [17] | Potency [18] | Potency [19]
